# The campaign covered roughly 1,100 compounds. About 70 (6%) were called active. Entries that show only a call come without a potency. Roughly 22% stayed inconclusive and do not appear here. Calls come from the whole dose curve; as a rule, active = well fitted curve in the direction sought with a large enough effect; inconclusive = small, poorly fitted or top-dose-only effect, or another doubt; inactive = no such curve, though single readings can be large or run the other way. Only a selection was taken, and actives are over-represented in it overall.
# Molecular target: Polyunsaturated fatty acid lipoxygenase ALOX12 (Homo sapiens) (UniProt P18054)
# Sequence (P18054 whole entry, looked up): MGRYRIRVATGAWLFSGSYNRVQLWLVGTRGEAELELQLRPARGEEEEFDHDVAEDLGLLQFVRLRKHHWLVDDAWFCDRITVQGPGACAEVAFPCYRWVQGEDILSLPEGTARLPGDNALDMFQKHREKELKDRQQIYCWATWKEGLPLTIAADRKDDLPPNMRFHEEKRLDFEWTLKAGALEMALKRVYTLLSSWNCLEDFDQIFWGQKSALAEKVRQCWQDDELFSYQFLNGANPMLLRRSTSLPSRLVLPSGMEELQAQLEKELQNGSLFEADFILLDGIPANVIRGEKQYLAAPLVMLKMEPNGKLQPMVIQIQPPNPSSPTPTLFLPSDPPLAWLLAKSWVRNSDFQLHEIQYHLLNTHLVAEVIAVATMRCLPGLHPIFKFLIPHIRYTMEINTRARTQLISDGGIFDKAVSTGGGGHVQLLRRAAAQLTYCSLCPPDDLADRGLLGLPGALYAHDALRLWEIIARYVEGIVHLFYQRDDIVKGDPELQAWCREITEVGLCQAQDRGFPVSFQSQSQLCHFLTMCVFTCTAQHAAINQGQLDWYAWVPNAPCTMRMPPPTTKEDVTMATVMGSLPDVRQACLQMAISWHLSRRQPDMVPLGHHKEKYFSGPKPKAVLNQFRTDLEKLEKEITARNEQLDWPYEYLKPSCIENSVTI
# Experiment: Confirmatory qHTS assay for inhibitors of human arachidonate 12S-lipoxygenase (ALOX12): Round 2
# Settings: purified human 12-LOX, xylenol orange absorbance; series mostly up to 125 µM
# Description: Assay Provider: Theodore R. Holman Ph.D. University of California, Santa Cruz, California Human lipoxygenase 12hLO is a member of the closely related lipoxygenase family of enzymes which catalyze the site-specific oxidation of arachidonic acid to various hormone precursor molecules and as such is a candidate for drug development in a variety of disease areas, such as cancer and inflammation. Inhibition of 12hLO activity was screened by utilizing arachidonic acid as a substrate. The extent of hydroperoxide product formation was measured by a secondary chromogenic reaction in which xylenol orange (XO, Sigma-Aldrich, cat. number 39,818-7) reacts with the ferric ions produced from the reaction between the hydroperoxide and ferrous ions. The Fe (III)-XO complex is characterized with red-shifted absorbance at 560 nm. A purified preparation of human 12hLO was supplied by Dr. Holman laboratory, University of California, Santa Cruz.
# PROTOCOL TABLE SEQUENCE No. (e.g., 1, 2, 3, etc.); […] (e.g., Cells, Incubation, Reagent, etc.); VALUE; DESCRIPTION 1; Enzyme; 3 uL; 150 nM 12hLO enzyme solution dispensed in 1536-well Greiner black, clear bottom plates. 2; Compound; 23 nL; compounds and controls were added. 3; Incubate; 15 min; room temperature. 4; Substrate; 1 uL; 40 uM arachidonic acid (final concentration). 5; Incubate; 30 min; room temperature. 6; Reagent; 4 uL; Fe-XO solution was added to each well. 7; Incubation; 30 min; room temperature 8; Detector; absorbance; Read 1 at 405 nm absorbance using ViewLux (PerkinElmer) CCD imager. 9; Detector; absorbance; Read 2 at 573 nm absorbance using ViewLux (PerkinElmer) CCD imager. NOTES (numbers refer to sequence above) 1; 150 nM 12hLO (final concentration) in buffer solution (25 mM Hepes, 0.01% Triton X-100, pH 7.0) was dispensed in columns 1, 2, 5-48. Column 1 is neutral (100% activity). Buffer only was dispensed in columns 3 and 4 as no enzyme negative controls. The plates were covered with metal lids with gas-exchange holes. 2; Compounds were pin transferred via a Kalypsys Pin Tool (Wako USA) in column 5 - 48. Control compound was transferred in column 2, titration of nordihydroguaiaretic acid (NDGA, Sigma-Aldrich, N5023) with top concentration of 20 mM in DMSO then 1:3 dilution in duplicate. Dilution factor of 23 nL into 4 uL final assay volume. 3; Covered assay plates were incubated for 15 min at room temperature. 4; Substrate was added to start the reaction; 40 uM arachidonic acid (Sigma-Aldrich, St. Louis, MO) was dispensed throughout the plate. 6; Chromogenic detection reagent solution (divalent iron/xylenol orange, Fe-XO) was added to each well: 200 uM xylenol orange, 300 uM ferrous ammonium sulfate prepared freshly in 50 mM sulfuric acid. 8, 9; Two absorbance readouts were obtained at 405 nm and at 573 nm using a ViewLux high-throughput CCD plate imager (PerkinElmer). The 573 to 405 (Read 2 / Read 1) absorbance ratio was used to compute reaction progress.
# Potency is the fitted concentration of half-maximal effect.
row,SMILES,Potency
1,CSc1ccc(CN2CCN(C(=O)COc3ccc(C)cc3)CC2)cc1,inactive
2,O=C(O)C1CN(Cc2ncc[nH]2)CCN(C(=O)Cc2cccs2)C1 (stereo not given),inactive
3,CSc1ccc(-c2ccc(=O)n3c2[C@@H]2C[C@@H](CN(S(C)(=O)=O)C2)C3)cc1,inactive
4,COc1ccccc1NC(=O)Nc1ccc2n(c1=O)C[C@H]1C[C@@H]2CN(C2CCOCC2)C1,14.1 µM (active)
5,O=C(Cc1ccc(Cl)cc1)N1Cc2ccccc2CC2(CCCN2CC2CCNC2)C1 (stereo not given),inactive
6,CCCS(=O)(=O)N1C[C@@H]2C[C@H](C1)c1c(-c3ccc(Cl)cc3)ccc(=O)n1C2,inactive
7,C#C[C@H]1CN2CC[C@H]1C[C@@H]2COC(=O)NCCC,17.8 µM (active)
8,Cc1o[nH]c(=O)c1C[C@H](N)C(=O)O,inactive
9,c1cc2nc(C3CCNCC3)[nH]c2cn1,inactive
10,CSc1ccc(-c2ccc(=O)n3c2[C@@H]2C[C@@H](CN(S(=O)(=O)c4cccs4)C2)C3)cc1,15.8 µM (active)
11,O=C(O)C1=NOC2CN(Cc3cccc(Br)n3)CC12 (stereo not given),inactive
12,N[C@@]1(C(=O)O)CC[C@H](C(=O)O)C1,inactive
13,O=C(Nc1ccc2n(c1=O)C[C@H]1C[C@@H]2CN(Cc2ccc(F)cc2)C1)c1cccs1,inactive
14,CCN1C[C@]2(COC(=O)c3ccccc3N3C(=O)CC(C)C3=O)CC[C@H](OC)[C@@]34C5C[C@@H]6[C@@H](OC)C[C@@](O)(C5[C@H]6OC)[C@](O)([C@@H](OC)C23)[C@@H]14 (stereo not given in full),inactive
15,CCOc1ccc(CN(CCc2ccc3c(c2)OCO3)Cc2ccc(C)cc2)cc1,inactive

# Reference: PubChem BioAssay AID1671189 (National Center for Advancing Translational Sciences (NCATS), 2021)
